Here are results for 62 compounds from PubChem BioAssay AID1347416 (National Center for Advancing Translational Sciences (NCATS), 2020).

About 1,600 (39%) of roughly 4,100 compounds were called active. About 25% were inconclusive and are not listed. The call rests on the fitted dose curve; in most records, active means well fitted inhibition curve with a large enough effect; inconclusive means small, poorly fitted or top-dose-only effect; inactive means no such curve, though single readings can be large or run the other way. The list shows a part of the results. Entries that show only a call come without a potency.
Potency means the concentration at half of the fitted maximal effect.

The assay can be described thus: qHTS Validation assay for Inhibitors of Plasmodium falciparum Dd2 growth in vitro. Further: nearly all actives have a fitted effect of over 70% in size. As to conditions: P. falciparum Dd2 in RBCs, SYBR Green growth, 72 h; series mostly up to 28.7 µM. The method, boiled down: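 P. falciparum Dd2-infected red blood cells (2.5% hematocrit, 0.3% parasitemia) grown 72 h at 37 °C under 5% O2 with compounds in a titration, 29 uM to 0.5 nM final. Growth read as SYBR Green-1 fluorescence after ~16 h lysis; artesunate 300 nM as positive control.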
In general terms: qHTS replaces the single test concentration by a dilution series.
With `O=C(Nc1ccc([C@@H](O)[C@H]2COCC(=O)N2Cc2ccccc2F)cc1)c1ccccc1`, the Potency entry was “inactive”.

Turning to `COc1cc2nc(NCc3ccccc3)n3nc(-c4ccccc4)nc3c2cc1OC`, the Potency was 0.422 µM (active).

`O=C1C(c2ccc(C(F)(F)F)cc2)=C(Nc2ccc(Cl)cc2)c2ccccc21`: the Potency was 1.5 µM (active).

For the compound `O=C(NCc1nnc2ccc(-c3ccccc3)nn12)c1ccoc1`, the Potency result is “inactive”.

As for `CCC(=O)N(C1CCOCC1)C1CCN(Cc2cc(F)ccc2F)CC1`, the Potency result was “inactive”.

For `CCCN1C(CC(C)C)=NS(=O)(=O)c2cc(NC(=O)c3ccco3)ccc21`, the Potency is 7.5 µM (active).

As to `Cc1noc(C(C)N(C)C(=O)c2cc(COc3ccccc3F)[nH]n2)n1` (configuration not stated), the Potency result was “inactive”.

As for `Cc1ccc(C(=O)NC2CCCN(c3cc(-c4ccccc4)[nH]n3)C2)s1` (configuration not stated), the Potency entry is “inactive”.

For the compound `COc1ccc2[nH]c(C[C@@H]3C[C@@H](C(C)C)[C@H](CNCc4ccccc4O)C=C3C)nc2n1`, the Potency is 0.243 µM (active).

`Cc1ccc(NC(=O)CCS(=O)(=O)c2cc(Br)cc3c2N(C(=O)C2CC2)CC3)cc1`: the Potency was 2.37 µM (active).

Consider `CCOC(=O)Cn1c2c(c(=N)c3c1CCC3)CCCC2`, for which the Potency result was “inactive”.

In the case of `CCCCOc1ccc(C(=O)N/C(=C\c2cccc([N+](=O)[O-])c2)C(=O)OC(C)C)cc1`, the Potency was 2.11 µM (active).

On to `N=c1ccn(Cc2ccc(Cl)cc2)cc1`, for which the Potency is 8.41 µM (active).

Consider `CCC(C)N(CCNC(=O)c1ccc2c(c1)NC(=O)c1ccccc1S2)C1CCCCC1` (configuration not stated), for which the Potency was 13.3 µM (active).

As for `O=C(NC1CCCC1)c1ccc(OC2CCN(CCCC(F)(F)F)CC2)c(Cl)c1`, the Potency is 9.44 µM (active).

For `O=C(Nc1ccncc1)Nc1ccc(Cl)cc1`, the Potency is 10.6 µM (active).

On to `CN(C(=O)c1ccc2c(c1)N(Cc1ccc(F)cc1)C(=O)c1ccccc1S2(=O)=O)C1CCCCC1`, for which the Potency entry was “inactive”.

Take `COCCc1noc([C@@H]2CN(Cc3ccc(C)o3)C[C@H]2CO)n1`: the Potency result was “inactive”.

`CC(=O)Nc1nc2ccccc2n1Cc1ccc(Cl)cc1`: the Potency is 8.41 µM (active).

Regarding `O=C(Cc1c[nH]c2ccccc12)N1CCc2c(nc(-c3ccc(F)cc3)[nH]c2=O)C1`, the Potency entry is “inactive”.

With `Cc1ccc(-c2onc3ccc(C(=O)O)cc23)cc1`, the Potency entry was “inactive”.

Regarding `CC1(C)Cc2ccccc2C2=NNC(=O)C2=N1`, the Potency is 3.35 µM (active).

Regarding `CC(=O)Nc1ccc(NC(=O)c2c(C)oc3ccn(Cc4ccc(F)cc4)c(=O)c23)cc1`, the Potency is 10.6 µM (active).

Regarding `CC(=O)N1CCC([C@@H]2CN(C3CCN(CC(C)C)CC3)C[C@H]2CO)CC1`, the Potency result is “inactive”.

On to `O=c1[nH]c(C2CCCN(Cc3ccccn3)C2)nn1-c1ccc(Cl)cc1` (configuration not stated), for which the Potency was 2.37 µM (active).

For the compound `Fc1ccc(F)c(Nc2c3c(nc4ccc(Cl)cc24)CCC3)c1`, the Potency entry is “inactive”.

`CCc1ccc(S(=O)(=O)N2CCC(n3cnnc3CC)CC2)cc1`: the Potency result was “inactive”.

For `CN(CC(=O)Nc1cccc(F)c1)C(=O)c1ccc(-c2cccc(C(F)(F)F)c2)o1`, the Potency is 0.668 µM (active).

On to `CCCC(c1nnnn1CCC(C)C)N1CCC(C(N)=O)CC1` (configuration not stated), for which the Potency result is “inactive”.

Take `CCCN(CC1CC1)C(=O)[C@@H]1COCC(=O)N1Cc1ccccc1`: the Potency entry was “inactive”.

With `Cc1nccn1CC(O)Cn1c2ccccc2c2ccccc21` (configuration not stated), the Potency is 8.41 µM (active).

As for `COc1ccc(-n2c(-c3ccc(Br)cc3)c[n+]3c2CCc2ccccc2-3)cc1`, the Potency was 4.22 µM (active).

Take `Cc1cc(N2CCC(N(C)C3CCCC3)CC2)nc2cc(O)ccc12`: the Potency is 5.96 µM (active).

As to `COc1ccc(C(=O)OCCc2cc3ccccc3c(=O)o2)cc1`, the Potency result was “inactive”.

Consider `CCOC(=O)c1sc(NC(=O)C(C)Sc2nc(-c3ccccc3)cc(C(F)(F)F)n2)c(C(=O)OC)c1C` (configuration not stated), for which the Potency is 2.37 µM (active).

`O=c1cc(N2CCOCC2)oc2c(N3CCN(c4ccccn4)CC3)nccc12`: the Potency result was “inactive”.

Take `CCOc1cc(C2c3c(oc4ccccc4c3=O)C(=O)N2Cc2ccc3c(c2)OCO3)ccc1O` (configuration not stated): the Potency entry is “inactive”.

As to `CC(C)c1noc(-c2cccn3c(CNC(=O)c4nccc5ccccc45)nnc23)n1`, the Potency entry was “inactive”.

As to `CC(C)n1nc(OC(C)(C)C(=O)NCC2CCOCC2)c2cc(CN3CCOCC3)ccc21`, the Potency result is “inactive”.

On to `CC(=O)c1c(C)[nH]c(C(=O)COc2ccc3ccc(=O)oc3c2)c1C`, for which the Potency result is “inactive”.

Take `Cc1ccc2[nH]c(-c3ccccc3)cc(=O)c2c1`: the Potency was 4.73 µM (active).

As to `O=C(Cn1ccn2nc(-c3ccc(F)cc3)c(CO)c2c1=O)Nc1ccc(Cl)cc1F`, the Potency result was “inactive”.

For the compound `Oc1ccc(Br)cc1Cn1nnc2ccccc21`, the Potency entry was “inactive”.

Regarding `COC(=O)c1ccc(NC(=O)CSc2nc3cc4ccccc4cc3[nH]2)cc1`, the Potency result is “inactive”.

Turning to `Clc1ccc(Cn2ncc3c(N4CCOCC4)ncnc32)cc1`, the Potency entry is “inactive”.

Consider `COc1ccccc1N1CCN(C(=O)CNS(=O)(=O)c2ccc(Br)s2)CC1`, for which the Potency entry is “inactive”.

On to `COc1ccccc1NC(=O)N1CC(=O)Nc2sc3c(c2C1c1ccccc1)CCCC3` (configuration not stated), for which the Potency was 15 µM (active).

In the case of `Cc1cccc(C(=O)NCc2nnc3c(-c4nc(C(C)C)no4)cccn23)c1`, the Potency result is “inactive”.

`CC(=O)c1cccc(NC(=O)[C@H]2O[C@@H]3OC(C)(C)O[C@@H]3[C@H]3OC(C)(C)O[C@H]32)c1`: the Potency entry is “inactive”.

Take `CCc1ccc(N=C2NC(=O)CC(C(=O)Nc3ccc(OC)cc3)S2)cc1` (configuration not stated): the Potency entry was “inactive”.

As for `CC(C)(C)CC(C)(C)c1ccc(O)c(Cc2ccc(Cl)cc2Cl)c1`, the Potency is 1.68 µM (active).

As for `CN1c2cc(C(=O)NCc3nc4ccccc4n3C)ccc2C(=O)N2CCCCCC21` (configuration not stated), the Potency entry was “inactive”.

As to `COCCN1CCNc2nc(CNCc3cnccn3)n(Cc3ccccc3)c2C1=O`, the Potency result was “inactive”.

On to `COC(=O)CSc1nc2c(c(-c3ccco3)c1C#N)CCCC2`, for which the Potency entry was “inactive”.

For `COc1cccc(OC)c1C(=O)Nc1cccc(-c2nc3cc(C)cc(C)c3o2)c1`, the Potency entry is “inactive”.

For `O=C(Nc1ccc(-c2nnc3n2CCCC3)cc1)c1ccc2ccccc2n1`, the Potency entry is “inactive”.

Consider `COc1ccc(C(=O)/C=C/Nc2cc(C)ccn2)cc1`, for which the Potency entry was “inactive”.

For `Cc1ccc(NC(=O)c2cc3n(n2)CC(c2ccc(Cl)cc2)OC3)cc1` (configuration not stated), the Potency result was “inactive”.

As for `Fc1ccc(-c2ccc3ncc(Nc4ccnc(N5CCOCC5)c4)n3n2)cc1`, the Potency is 1.72 µM (active).

`CCC(C)NC(=O)C1COC2(CCN(C(=O)c3cccc(Cl)c3)CC2)N1C(=O)c1ccccc1C` (configuration not stated): the Potency entry is “inactive”.

In the case of `COc1ccc(-c2[nH]nc3ncc(-c4ccc([S+](C)(=O)[O-])cc4)nc23)c(C)c1`, the Potency was 15.3 µM (active).

Regarding `Cc1cccc(Cn2nnc3c(=O)[nH]c(C4CCCN(C(=O)c5ccc(C(C)(C)C)cc5)C4)nc32)c1` (configuration not stated), the Potency is 2.66 µM (active).
